# An excerpt weighted towards active compounds, which were near 6.8% of everything screened.
# Fluor 339 460 = intrinsic fluorescence of library compounds, ex339/em460 – biochemical, MLSMR library, data from DPM-DC assay, artefact control, profiling panel; compound autofluorescence, ex339/em460 nm, NADH buffer; stronger effect = higher value; 1 = no-compound wells, NADH background; fluorescence fold increase at 10 µM; 65,000 compounds, 5.5% hits;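 active means at 10 µM, mean starting fluorescence two-fold or more over control wells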;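 further: signal is the first read of a kinetic run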
# PMK inhibit = inhibitors of Streptococcus pneumoniae phosphomevalonate kinase; inhibition, % at 10 µM; 65,000 compounds, 0.49% hits; purified PMK, PK/LDH-coupled NADH absorbance 340 nm;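 active means top-ranked compounds by inhibition in the single 10 µM screen, taking a fixed number of the strongest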
# DPM-DC inhibit = blocks S. pneumoniae diphosphomevalonate decarboxylase; calls only at 10 µM; 65,000 compounds, 0.49% hits; purified DPM-DC, PK/LDH coupled NADH fluorescence; AID 556;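 active means the 320 compounds with the highest percent inhibition in the single-dose primary screen, excluding strongly autofluorescent ones, cut at about 32% in these data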;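 further: kinetic rate of NADH fluorescence loss reporting ADP formed by the decarboxylase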
# NADH coupling = inhibition of NAD/NADH coupling enzymes, library profiling; coupled PK/LDH NADH assays, four targets; IC50, µM (top dose mostly 10 µM); 65,000 compounds, 0.02% hits; AID 774;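 active means single-dose screening hits from any of four coupled enzyme assays that gave an IC50 when retested across doses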;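 further: the DPM-DC format reads NADH fluorescence rather than 340 nm absorbance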
# Abs 340nm = absorbance at 340 nm. compound absorbance at 340 nm, fold over control. fold change at 10 µM. 65,000 tested, under 10 active. AID 708;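 active means at 10 µM dose, initial 340 nm absorbance at least 2 fold that of control wells; inactive means change under 2 fold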;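 further: initial absorbance extrapolated from kinetic A340 decline of NADH oxidation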
# MK inhibit = S. pneumoniae mevalonate kinase inhibition; purified MK, PK/LDH-coupled NADH absorbance 340 nm; inhibition, % at 10 µM; 65,000 compounds, 0.48% hits; AID 555;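 active means ranked among the strongest by inhibition in the single 10 µM screen, a fixed top-ranked set picked for dose follow-up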
# Numbers stand for hits; . = inactive; / = no result given; + = active, no number.
SMILES,Fluor 339 460,PMK inhibit,DPM-DC inhibit,NADH coupling,Abs 340nm,MK inhibit
CCN(CC)S(=O)(=O)c1ccc(NC2c3ccccc3C(=O)N2Cc2ccc3c(c2)OCO3)cc1 (stereo not given),.,.,.,.,.,.
O=C(NCc1cccs1)c1cc2c(s1)-c1ccccc1OC2,2.4,.,/,.,.,.
CCCC(=O)Nc1cnc(NC(=O)c2cccc(F)c2)cc1C,.,.,.,.,.,.
Cc1ccc(OCC(=O)N(C)CCc2ccccn2)cc1,.,.,.,.,.,53.0
Cc1ccc(C2C3=C(CC(C)(C)CC3=O)Nc3n[nH]c(C)c32)cc1 (stereo not given),4.93,.,/,.,.,.
C=C(C)Cn1c(COc2ccccc2)nnc1SCC(=O)O,.,.,+,.,.,.
O=C(COc1ccc2c3c(c(=O)oc2c1)CCC3)c1ccc2c(c1)OCO2,.,.,.,.,.,.
COc1ccc(Cn2c3nc4ccccc4nc3c3c(=O)n(Cc4ccco4)c(C)nc32)cc1,.,.,.,.,.,.
CCOC(=O)c1[nH]c2ccc(OC)cc2c1NC(=O)CCN1CCCC(C)C1 (stereo not given),2.25,.,/,.,.,/
CC(=O)Nc1c(-c2ccccc2)nc2ncccn12,2.16,.,/,.,.,.
COc1cccc(-c2nc(C(N)=O)c3[nH]c(=O)n(-c4ccccc4)c3n2)c1OC,.,.,.,.,.,.
COc1cc(C(=O)NCCC(=O)NCCN2CCCCCC2)cc(OC)c1OC,.,.,.,.,.,.
CC(C)(C)n1nnnc1CN(Cc1ccco1)Cc1cc2cc3c(cc2[nH]c1=O)OCO3,2.5,.,/,.,.,.
O=C(O)c1ccccc1S,.,.,.,.,.,.
CCc1cc2c(C)cc(=O)oc2cc1OC(=O)C1CCCN1C(=O)OC(C)(C)C (stereo not given),4.9,.,/,.,.,.
COc1ccccc1-c1nc(C#N)c(N2CCN(c3ccccc3)CC2)o1,.,.,.,.,.,.
CCOC(=O)CSc1nc(N)c(C#N)c(-c2ccc(OC)cc2)c1C#N,.,.,.,.,.,.
COc1ccc2cc3cc(C(=O)N4CCN(Cc5ccc6c(c5)OCO6)CC4)oc3nc2c1,5,.,/,.,.,.
CN(C)c1ccc(-c2nn3c(-c4ccccc4Cl)nnc3s2)cc1,3.3,.,/,.,.,.
Cc1cccn2c(=O)c3cc(C(=O)N4c5ccccc5CC4C)n(C)c3nc12 (stereo not given),.,.,.,.,.,.
Cc1nc2cc(NC(=O)N3CC4(C)CC3CC(C)(C)C4)ccc2n1C (stereo not given),.,.,.,.,.,.
Cn1c(SCCOc2ccc(Cl)cc2)nnc1-c1ccncc1,.,.,.,.,.,.
O=C(C1CCN(c2ccc(N3CCOCC3)nn2)CC1)N1CCN(c2ccc(F)cc2)CC1,4.8,.,/,.,.,.
O=C(O)c1cccc(N2CCCC2)c1,5,.,/,.,.,.
Cc1nc2oc3c(NCC4CCCO4)ncnc3c2c2c1COC(C)(C)C2 (stereo not given),2.1,.,+,.,.,.
SMILES,Fluor 339 460,PMK inhibit,DPM-DC inhibit,NADH coupling,Abs 340nm,MK inhibit
O=C(Nc1nc(NC(=O)c2ccco2)n(-c2ccccc2)n1)c1ccccc1,2.4,.,/,.,.,.
O=S(=O)(NCc1ccco1)N1CCOCC1,.,.,.,.,.,.
CCC(C)N1CC23C=CC(O2)C(C(=O)OCc2ccccc2)C3C1=O (stereo not given),.,.,.,.,.,.
N#Cc1cc2cc3c(cc2nc1N1CCCCC1)OCCO3,3,.,.,.,.,.
O=C(COc1ncnc2ccccc12)NCCC1=CCCCC1,.,.,.,.,.,.
Oc1cccc(/C=N/c2c(-c3ccco3)nc3ccccn23)c1,2.1,.,/,.,.,.
CCc1cc2c(CN3CCN(CC)CC3)cc(=O)oc2cc1O,3.78,.,/,.,.,.
C=CCOn1c(=O)c(=O)n(OCc2ccccc2)c2ccccc21,.,.,.,.,.,.
CCOc1cc(NC(=O)c2ccco2)c(OCC)cc1NC(=O)c1cc(OC)c(OC)c(OC)c1,3.99,.,/,.,.,.
CC(=O)c1ccc(Oc2ncnc3sccc23)c(CN2CCOCC2)c1,.,25,.,.,.,.
CCN(CC)c1ccc(NC(=O)CSc2nnc(N)s2)cc1C,.,.,.,.,.,.
Cc1oc2ccc(O)c(CN3CCOCC3)c2c1C(=O)c1ccc(Cl)cc1,.,.,.,.,.,.
COC(=O)c1sc2ccccc2c1N,2.1,.,/,.,.,.
CCn1cc(C(=O)NCCc2ccccc2)c(=O)c2cc(F)c(N3CCN(C)CC3)cc21,.,.,.,.,.,.
Cc1cc(C)c2c(n1)nn1c(N3CCN(c4ccccc4)CC3)cc(C)nc21,3.2,.,+,.,.,.
Cc1ccc(S(=O)(=O)c2c(N)n(NC(=O)c3ccco3)c3nc4ccccc4nc23)cc1,3.8,.,/,.,.,.
COc1ccc(-c2ccc(-c3noc(C4CCCCC4)n3)c(OC)n2)cc1,3.67,.,/,.,.,.
Cc1cc(C(=O)NC(C)c2ccncc2)cs1 (stereo not given),.,.,.,.,.,.
CN(C)c1oc(-c2ccco2)nc1C#N,4,.,/,.,.,.
CCOC(=O)CNc1c(-c2ccc(Cl)cc2)nc2cnccn12,4.9,.,/,.,.,.
COc1cccc2cc(C(=O)NCC3CCCO3)c(=O)oc12 (stereo not given),.,.,.,.,.,.
Cc1cc2oc(=O)cc(C)c2cc1NC(=O)CCC(=O)O,2.5,.,.,.,.,.
COc1cc2nc(N3CCN(C(=O)C4COc5ccccc5O4)CC3)nc(N)c2cc1OC (stereo not given),2.49,.,/,.,.,.
Cc1ccc(CNC(=O)c2ccccc2NS(C)(=O)=O)cc1,4,.,/,.,.,.
COc1cccc(N2CCN(C3CC(=O)N(c4ccc(C)c(Cl)c4)C3=O)CC2)c1 (stereo not given),.,.,.,.,.,40
SMILES,Fluor 339 460,PMK inhibit,DPM-DC inhibit,NADH coupling,Abs 340nm,MK inhibit
O=C1CCCCCN1CP(=O)(O)CN1CCOCC1,.,.,.,.,.,.
CCCCCn1c2nc3ccccc3nc2c2c(=O)n(CC(C)C)cnc21,.,.,.,.,.,.
CCOc1cc2[nH]c(=O)n(CCCCC(=O)NCc3ccco3)c(=O)c2cc1OCC,.,.,.,.,.,.
COc1c(Br)cc2c(C)c(C(=O)O)oc2c1Br,.,.,.,.,.,43.0
COc1cc(OC)cc(-n2c3nc4ccccc4nc3c3c(=O)n(CC4CCCO4)cnc32)c1 (stereo not given),.,.,.,.,.,.
COCC(=O)N(Cc1cc2cc(OC)ccc2[nH]c1=O)c1ccccc1,2.7,.,.,.,.,.
